Inconclusive results are not listed. Where a call stands in place of a potency, no number is given. The source made the active and inactive calls. The call rests on the fitted dose curve; in most records, active means well fitted cell-killing curve with a large enough effect; inconclusive means small, poorly fitted or top-dose-only effect, or effect the other way; inactive means flat fitted curve, though single readings scatter.
Potency means the concentration at half of the fitted maximal effect.

The test system of one experiment is Hek293T. The experiment can be described thus: Primary qHTS to identify gynecologic anti-cancer compounds using libraries of approved drugs and bioactive compounds (AID 1345084). Further: nearly all actives have a fitted effect of over 55% in size. Conditions: Gynecologic cancer cell panel viability, ATPlite luminescence, 48 h, control line for the selectivity index; series mostly up to 57.5 µM. Summed up: (§1)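 In this quantitative HTS, cell killing is estimated from loss of ATP-dependent luciferase light. Cells see five compound concentrations over a 48 h exposure.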
(In general: In qHTS, concentration-response curves come from the screen itself.)
With `c1ccc2c(c1)Sc1ccccc1N2CC1CN2CCC1CC2` (stereo not given), the Potency is 31.6 µM (active). In the case of `CN1C(=O)[C@@H](NC(=O)c2cc3ccccc3[nH]2)N=C(c2ccccc2)c2ccccc21`, the Potency entry was “inactive”. Consider `C=CC[C@]1(O)CC[C@H]2[C@@H]3CCC4=CC(=O)CCC4=C3C=C[C@@]21C`, for which the Potency result is “inactive”. As for `CC(CC(C#N)(c1ccccc1)c1ccccc1)N(C)C` (stereo not given), the Potency result was “inactive”.

Regarding `CC(C)=CCN1CC[C@@]2(C)c3cc(O)ccc3C[C@@H]1[C@@H]2C`, the Potency result was “inactive”.

Take `CC1N=C(N)OC1c1ccccc1` (stereo not given): the Potency entry was “inactive”. Same read-out and setting: as for `Clc1ccc(C(OCCN2CCCCC2)c2ccccc2)cc1` (stereo not given), the entry is “inactive”; as for `CN1CCc2cc(Cl)c(O)cc2[C@H]2c3ccccc3CC[C@@H]21`, “inactive”; as for `CCCC(C)C1(CC)C(=O)N=C(S)NC1=O` (stereo not given), “inactive”.

For `CC[C@H](O)C(C[C@H](C)N(C)C)(c1ccccc1)c1ccccc1`, the Potency entry is “inactive”. The same measure, in the same setting: next, `CCCN(CCC)CCc1c[nH]c2ccccc12`: “inactive”; `Cc1c(Cl)c(=O)oc2cc(OP(=O)(OCCCl)OCCCl)ccc12`: “inactive”; `CC#C[C@]1(O)CC[C@H]2[C@@H]3C[C@H](C)C4=CC(=O)CC[C@]4(C)[C@H]3CC[C@@]21C`: “inactive”.

Regarding `CC(=O)OC1(c2ccccc2)CCN(CCc2ccccc2)CC1`, the Potency entry was “inactive”.

For the compound `C=CCOC(Cn1ccnc1)c1ccc(Cl)cc1Cl` (stereo not given), the Potency result was “inactive”.

With `Clc1ccc(CO/N=C(\Cn2ccnc2)c2ccc(Cl)cc2Cl)c(Cl)c1`, the Potency result was “inactive”. On to `CCN(CC)Cc1nccn1-c1ccc([N+](=O)[O-])cc1C(=O)c1ccccc1Cl`, for which the Potency entry was “inactive”.

The next experiment concerns JEG-3. The description is as above. Particulars: Gynecologic cancer cell panel viability, ATPlite luminescence, 48 h; series mostly up to 57.5 µM. Summed up:
as §1
For orientation: Cellular ATP, detected with luciferase, serves as a proxy for viable cell number.
Consider `CC[C@H]1C[C@H]2[C@@H]3CCC4=CC(=O)CC[C@@H]4[C@H]3CC[C@]2(C)[C@H]1O`, for which the Potency entry was “inactive”. On the same count and under the same terms, as for `CCCCCCCCCCCC[N+](C)(C)CCOc1ccccc1`, the entry is “inactive”; as for `Cc1nnc2n1-c1sc(CCc3ccc(CC(C)C)cc3)cc1C(c1ccccc1Cl)=NC2C` (stereo not given), “inactive”; as for `CN1C(=O)[C@@H](NC(=O)c2cc3ccccc3[nH]2)N=C(c2ccccc2)c2ccccc21`, “inactive”. With `C=CC[C@]1(O)CC[C@H]2[C@@H]3CCC4=CC(=O)CCC4=C3C=C[C@@]21C`, the Potency result is “inactive”. For the compound `CC(CC(C#N)(c1ccccc1)c1ccccc1)N(C)C` (stereo not given), the Potency entry was “inactive”.

Consider `COc1cc(CC(C)N)c(OC)cc1Br` (stereo not given), for which the Potency entry was “inactive”. Turning to `CNC(=O)NC(O)C(Cl)(Cl)Cl` (stereo not given), the Potency entry was “inactive”. On the same count and under the same terms, as for `CC(C)=CCN1CC[C@@]2(C)c3cc(O)ccc3C[C@@H]1[C@@H]2C`, the entry is “inactive”; as for `CC1N=C(N)OC1c1ccccc1` (stereo not given), “inactive”. With `Clc1ccc(C(OCCN2CCCCC2)c2ccccc2)cc1` (stereo not given), the Potency entry was “inactive”. Same read-out and setting: next, `O=C(NC(=O)c1c(F)cccc1F)Nc1cc(Cl)c(OC(F)(F)C(F)C(F)(F)F)cc1Cl` (stereo not given): “inactive”; `COP(=S)(OC)Oc1ccc(Sc2ccc(OP(=S)(OC)OC)cc2)cc1`: “inactive”. The same measure, in the same setting: as for `CCCC(C)C1(CC)C(=O)N=C(S)NC1=O` (stereo not given), the entry is “inactive”; as for `CC[C@]1(O)CC[C@H]2[C@@H]3CCC4=CCCC[C@@H]4[C@H]3CC[C@@]21C`, “inactive”. For the compound `CCC1(CC)C(=O)NC(=O)NC1=O`, the Potency result is “inactive”. Still for that read-out and setting: next, `N#Cc1nn(-c2c(Cl)cc(C(F)(F)F)cc2Cl)c(N)c1S(=O)C(F)(F)F` (stereo not given): “inactive”. The same measure, in the same setting: next, `CC[C@H](O)C(C[C@H](C)N(C)C)(c1ccccc1)c1ccccc1`: “inactive”. Take `CCCN(CCC)CCc1c[nH]c2ccccc12`: the Potency entry was “inactive”.

As for `Cc1c(Cl)c(=O)oc2cc(OP(=O)(OCCCl)OCCCl)ccc12`, the Potency entry is “inactive”. The same measure, in the same setting: as for `Oc1ccc2[nH]cc(CCCCN3CC=C(c4ccccc4)CC3)c2c1`, the entry is “inactive”; as for `CCO[C@H]1O[C@@H]2OC3(C)CC[C@H]4[C@H](C)CC[C@@H]([C@H]1C)[C@@]24OO3`, “inactive”. Same read-out and setting: as for `C[C@H](N)[C@H](O)c1ccc(O)c(O)c1`, the entry is “inactive”; as for `C[C@@H]1O[C@@H](O[C@@H]2C=C3CC[C@@H]4[C@H](CC[C@]5(C)[C@@H](c6ccc(=O)oc6)CC[C@]45O)[C@@]3(C)CC2)[C@H](O)[C@H](O)[C@H]1O`, “inactive”. For the compound `CC(=O)OC1(c2ccccc2)CCN(CCc2ccccc2)CC1`, the Potency result was “inactive”. As to `C=CCOC(Cn1ccnc1)c1ccc(Cl)cc1Cl` (stereo not given), the Potency result is “inactive”. Still for that read-out and setting: next, `Clc1ccc(CSC(Cn2ccnc2)c2ccc(Cl)cc2Cl)cc1` (stereo not given): “inactive”; `CN1[C@@H]2CC[C@H]1CC(OC(=O)c1cc(Cl)cc(Cl)c1)C2` (stereo not given in full): “inactive”. Consider `Clc1ccc(CO/N=C(\Cn2ccnc2)c2ccc(Cl)cc2Cl)c(Cl)c1`, for which the Potency entry is “inactive”. On to `CCN(CC)Cc1nccn1-c1ccc([N+](=O)[O-])cc1C(=O)c1ccccc1Cl`, for which the Potency result was “inactive”. With `O=C1NCN(c2ccccc2)C12CCN(CCCOc1ccc(F)cc1)CC2`, the Potency entry was “inactive”.

A further experiment relates to OV90. The experiment is described as above. Particulars: Gynecologic cancer cell panel viability, ATPlite luminescence, 48 h; series mostly up to 57.5 µM. Summed up:
as §1
On to `CC[C@H]1C[C@H]2[C@@H]3CCC4=CC(=O)CC[C@@H]4[C@H]3CC[C@]2(C)[C@H]1O`, for which the Potency entry is “inactive”.

With `c1ccc2c(c1)Sc1ccccc1N2CC1CN2CCC1CC2` (stereo not given), the Potency was 28.2 µM (active).

For `COc1cc(CC(C)N)c(OC)cc1Br` (stereo not given), the Potency entry is “inactive”.

On to `CNC(=O)NC(O)C(Cl)(Cl)Cl` (stereo not given), for which the Potency entry is “inactive”. For the compound `O=C(NC(=O)c1c(F)cccc1F)Nc1cc(Cl)c(OC(F)(F)C(F)C(F)(F)F)cc1Cl` (stereo not given), the Potency result was “inactive”. In the case of `COP(=S)(OC)Oc1ccc(Sc2ccc(OP(=S)(OC)OC)cc2)cc1`, the Potency entry was “inactive”. Same read-out and setting: as for `CCC1(CC)C(=O)NC(=O)NC1=O`, the entry is “inactive”; as for `N#Cc1nn(-c2c(Cl)cc(C(F)(F)F)cc2Cl)c(N)c1S(=O)C(F)(F)F` (stereo not given), “inactive”. Still for that read-out and setting: as for `Oc1ccc2[nH]cc(CCCCN3CC=C(c4ccccc4)CC3)c2c1`, the entry is “inactive”.

As to `CCO[C@H]1O[C@@H]2OC3(C)CC[C@H]4[C@H](C)CC[C@@H]([C@H]1C)[C@@]24OO3`, the Potency result was “inactive”. For `CC[n+]1c(-c2ccccc2)c2cc(N)ccc2c2ccc(N)cc21`, the Potency is 14.1 µM (active). The same measure, in the same setting: as for `O=C1NCN(c2ccccc2)C12CCN(CCCOc1ccc(F)cc1)CC2`, the entry is “inactive”.

The values are drawn from PubChem BioAssay (NCATS).
